Source: PubChem (National Center for Advancing Translational Sciences (NCATS))
SARS PLP yeast: blocks SARS-CoV papain-like protease in a yeast assay | S. cerevisiae expressing SARS-CoV PLpro, growth rescue | Potency, µM (highest dose often 32.9 µM), hits mostly activators | actives 0.19% (n = 330,000); note: nearly all actives have a fitted effect of over 55% in size
NS1 inh: influenza NS1 inhibition; Potency, µM (top dose mostly 46.1 µM); actives 0.4% (n = 270,000); note: actives are rising curves; nearly all actives have a fitted effect of over 50% in size
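A cell-based growth assay was used: compounds that relieve NS1-induced slow growth of budding yeast raise OD600. Assay medium was yeast nitrogen base with ammonium sulphate and -URA supplement, pH 6.0, with 2% galactose.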
Cycloheximide cs: counter-screen hit for Shiga toxin inhibitors, cycloheximide. max response, %. actives 12% (n = 300,000). cell reporter, cycloheximide protein synthesis inhibition counterscreen; in the data active = max response mostly above about 13%, no sharp cut-off; inactive = mostly below about 14%; note: read at 38.3 µM for the half of the compounds with a filed dose
Shiga inhibitor: blocks Shiga toxin action in Vero cells; Vero cells, Shiga toxin protein synthesis inhibition reporter; inhibition, % at 38.7 µM; AID 2315; actives 9.2% (n = 290,000); in the data active = inhibition mostly above about 28%, no sharp cut-off; inactive = mostly below about 43%
Numbers stand for hits; i = inactive; ? = inconclusive; nt = not tested or not shown; [ ] = another dose, or the depositor's remark. Hits are enriched below; roughly 12% of the tested compounds scored in any of these assays. Unless noted, calls come from the whole dose curve.

SMILES | SARS PLP yeast | NS1 inh | Cycloheximide cs | Shiga inhibitor
O=C(/C=C/c1ccccc1)NCCS(=O)(=O)N1CCN(c2ccc(F)cc2)CC1 | i | nt | nt | nt
Cc1ccc2c(c1)c1c(n2C)-c2[nH]ncc2CC1 | i | i | 15.0 | 78.4
Cc1ccc2c(c1)c1nnc(SCC(=O)NC3CC3)nc1n2C | i | i | i | i
O=C1c2ccccc2C(O)(c2ncc[nH]2)N1CCc1ccccc1 (stereo unspecified) | i | i | i | i
Cc1cc(N)n2nc(-c3ccccc3)cc2n1 | i | i | 60 | 89
O=C(CSc1ncc(-c2ccc(F)cc2)[nH]1)N1CCCCC1 | i | i | 26 | 44
COc1ccc(CCNC(=O)c2csc3c2CCCC3)cc1 | i | nt | i | i
CC(C)[C@H](NC(=O)[C@@H](Cc1c[nH]c2ccccc12)NC(=O)[C@H](Cc1ccc(O)cc1)NC(=O)[C@@H](N)CC(=O)O)C(=O)N[C@H](Cc1c[nH]c2ccccc12)C(=O)N[C@H](Cc1c[nH]c2ccccc12)C(=O)N[C@@H](CCCCN)C(N)=O | nt | nt | i | i
CN1N=C(C(=O)Nc2ccc3c(c2)CCC3)CCC1=O | i | nt | 28 | 76
Cc1nnsc1C(=O)NNc1ccc(C(C)C)cc1 | i | i | 40 | 59
NC(=O)C1CCN(C(=O)C2CCC(=O)N(C3CCCCCC3)C2)CC1 (stereo unspecified) | i | i | i | i
C=CCOn1c(=O)c(-c2ccc(OC)cc2)[n+]([O-])c2ccccc21 | i | i | 14.0 | i
Cc1ccc2oc(-c3cccc(NC(=O)c4ccc(Br)o4)c3C)nc2c1 | i | i | 66 | 70
O=C(c1ccc([N+](=O)[O-])cc1)N1CCN(Cc2ccccc2[N+](=O)[O-])CC1 | i | i | i | i
C=CCn1c(CCCOc2ccc(Cl)cc2Cl)n[nH]c1=S | i | i | 19.3 | 53.9
CN1C(=O)N(C)C(=O)C2(Cc3cc(N)ccc3N3CCN(c4ccccc4F)CC32)C1=O (stereo unspecified) | i | i | i | i
COCc1cc(CN2CCCC(C(=O)Nc3ccc(-c4ccco4)cc3)C2)ccc1OC (stereo unspecified) | i | i | i | i
O=C(O)Cc1ccc2sc(-c3ccccc3)nc2c1 | i | i | i | i
O=C(NCc1ccc(Cl)cc1)C1CCC(CNS(=O)(=O)c2ccccc2)CC1 (stereo unspecified) | i | i | i | i
COC(=O)CSc1nc2ncccc2[nH]1 | i | i | i | i
COc1ccc(C(CNC(=O)CN2C(=O)NC3(CCCC3)C2=O)N(C)C)cc1 (stereo unspecified) | i | i | 24.6 | i
COc1cccc(C2=NNC(=NCc3ccccc3)SC2)c1 | i | nt | 41 | 47
Cc1ccc(N=Nc2ccc(O)c3ncccc23)cc1C | i | nt | 28 | 100
c1ccc(OCCSc2nnnn2-c2ccccc2)cc1 | i | i | 60 | 55
N/C(=N\N=C\c1ccc(Br)o1)c1nonc1N | i | i | 47 | 82
SMILES | SARS PLP yeast | NS1 inh | Cycloheximide cs | Shiga inhibitor
COc1ccc(NC(=O)CSc2nnc3n2CCCCC3)cc1 | i | nt | i | i
CSCCC(NC(=O)c1ccccc1Br)C(=O)Nc1ccc(C)cc1 (stereo unspecified) | i | i | i | i
O=C(NCCOc1ccccc1)C1CCC(=O)N(Cc2ccc(Cl)cc2)C1 (stereo unspecified) | i | i | i | i
CC1CCCCN1C(=O)CNCc1ccc(F)cc1 (stereo unspecified) | i | i | i | i
Cc1cc(C)nc(N/N=C/C2=C(N3CCOCC3)C(=C\c3ccc(Cl)cc3)/CC2)n1 | i | i | i | i
CC(=O)c1sc(NC(=O)C2COc3ccccc3O2)nc1C (stereo unspecified) | i | i | 21 | i
O=C(Cc1ccccc1)NN1C(=O)C2C(C1=O)C1C=CC2C12CC2 (stereo unspecified) | i | i | i | i
C/C(=N\NC(=O)c1csc(C)c1C)c1ccc(C)s1 | i | i | 38 | 38
CCOc1ccc(S(=O)(=O)NC2=NCCCCC2)cc1 | i | nt | nt | nt
c1ccc(C2CCC3(CC2)Oc2ccccc2C2CC(c4cccnc4)=NN23)cc1 (stereo unspecified) | i | i | 27 | 40
COc1ccc(CNC(=O)CN=C2NC(=O)C(c3ccccc3)(c3ccccc3)N2)cc1 | i | i | i | 31
Cc1cc(NC(=O)CSc2ccc(-c3nc4cc(C)c(C)cc4[nH]3)cn2)no1 | i | ? | 37.8 | 60.5
O=C(CCCCCN1C(=O)[C@@H]2Cc3ccccc3CN2C1=O)Nc1ccccc1Cl | i | i | 30 | i
O=C(Nc1nnc(COc2ccccc2)s1)c1ccco1 | i | ? | i | i
CCOC(=O)/C(C#N)=C\c1ccc(CC)s1 | i | i | 80 | 102
Cn1cc(Cl)c(C(=O)N/N=C/c2ccc3c4c(cccc24)CC3)n1 | i | i | 29 | 61
O=C(Nc1nc2ccc(S(=O)(=O)N3CCOCC3)cc2s1)c1cccs1 | i | i | 18 | 39
Cc1nc(-c2ccc(C(=O)N3CCOCC3)cc2)cs1 | i | i | 31.7 | i
Cc1cc(C(=O)N2CCc3ccccc3C2)no1 | i | i | 18.9 | i
CCOc1ccc(CNC(c2ccccc2)c2ccccc2)cc1 | i | i | i | i
O=C(NC1=NCCS1)c1sc2cc(F)ccc2c1Cl | i | i | 77 | 96
C[C@H]1CN(CCc2ccccc2)C(=O)[C@@H]1CC(=O)NCc1ccccc1 | i | i | i | i
CC(C)N(Cc1ccccc1)C(=O)COC(=O)C1CCN(S(=O)(=O)c2ccc3c(c2)OCCO3)CC1 | i | nt | nt | nt
CCOc1ccc(-c2cc(C(=O)NN)[nH]n2)cc1 | i | ? | 43.4 | 43.5
